Screening data from PubChem.
A selection: hits, their analogues and other compounds. The true share with any hit is near 1.6%.
eIF4H FP inh – human eIF4H binding inhibitors, primary screen, translation initiation inhibitor project, biochemical, uHTS, fluorescence polarization | Eukaryotic translation initiation factor 4H (Homo sapiens), Q15056 | eIF4H fluorescence polarization binding assay | hit rate 0.94% among 290,000 | inhibition, % at 35 µM;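 further: calls also rest on retests at 20 µM and on dose response follow-up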
PERK inh – block of dimerizer-induced PERK translation repression, primary screen, PERK inhibitor project, CHO PERK-DD cells, SEAP luminescence, HTS. Eukaryotic translation initiation factor 2-alpha kinase 3 (Homo sapiens), Q9NZJ5. CHO PERK-DD fusion, SEAP luminescence translation reporter. inhibition, % at 5.6 µM. hit rate 0.17% among 220,000;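 active means inhibition above the mean inhibition of all tested compounds plus 3 SD, set separately per screening campaign, cut at about 2.9% in these data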;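 further: PERK kinase domain activated by AP20187 dimerizer at 100 nM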
eIF4E-4G inh – eIF4E–eIF4G protein interaction inhibitors, primary screen, biochemical, uHTS, TR-FRET, eIF4GI fragment. hit rate 0.37% among 220,000. TR-FRET eIF4E-eIF4GI(517-606) binding, 2 h. inhibition, % at 21.7 µM. AID 782, 2007;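 active means inhibition above about 30%, limit read from the data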
PABP FP inh – PABP poly(A) RNA binding inhibitors, primary screen, biochemical, fluorescence polarization, uHTS; hit rate 1% among 290,000; calls only at 35 µM; Polyadenylate-binding protein 1 (Homo sapiens), P11940;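 further: calls also rest on retests at 20 µM and on dose response follow-up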
PABP1 MLLE inh – inhibitors of PABP1 MLLE–PAM2 peptide binding, primary screen, biochemical, fluorescence polarization, FITC-PAM2, GST-MLLE; Polyadenylate-binding protein 1 (Homo sapiens), P11940; inhibition, % at 20 µM; hit rate 0.36% among 360,000; in the data active means inhibition above about 35%, passing the limit was not always enough
Each line names hits and unclear results; the compound was inactive in the other large screens; [ ] = dose if it differs, or a comment. Unless noted, how the calls were made is not given here.

Cc1[nH]c(=S)c(C#N)c(-c2ccco2)c1C(=O)N(C)C	PABP FP inh active
Cc1sc2ncnc(Nc3ccc(N4CCOCC4)cc3)c2c1-c1ccccc1	eIF4H FP inh inconclusive, PABP FP inh active
COC(=O)/C=C/C(=O)N1CCN(c2ccccc2C)CC1	eIF4E-4G inh 42[fluorescence artefact?]
CCCCCCCCCCCCCCC(O)C[N+](C)(CCO)CCO (centres undefined)	none (no result: eIF4H FP inh, PERK inh, eIF4E-4G inh, PABP FP inh)
N#C/C(=C/c1ccc(N2CCCCC2)o1)c1cccc(F)c1	eIF4H FP inh 87, PABP FP inh active
O=C(CCS(=O)(=O)c1ccc(Cl)cc1)NCCC1=CCCCC1	none (no result: PERK inh, eIF4E-4G inh)
COc1cccc(CNC(=O)c2cccc(S(=O)(=O)N3CCN(Cc4ccccc4)CC3)c2)c1	none (no result: eIF4H FP inh, PERK inh, eIF4E-4G inh, PABP FP inh)
c1cncc(-c2nc3ccccc3o2)c1	PABP FP inh active (no result: eIF4E-4G inh)
Cc1cc(C(F)(F)F)n(-c2nc(C(=O)O)cs2)n1	eIF4H FP inh 1.5, PABP FP inh active
COc1cc(C=C2C(=O)c3ccccc3C2=O)cc(OC)c1	none
COc1ccc(CCNC(=O)c2ccc(OCc3c(C)noc3C)cc2)cc1OC	none (no result: eIF4H FP inh, PERK inh, eIF4E-4G inh, PABP FP inh)
COc1ccc(CCn2c(=N)c(C(=O)NCc3ccco3)cc3c(=O)n4ccccc4nc32)cc1OC	none (no result: eIF4H FP inh, PERK inh, eIF4E-4G inh, PABP FP inh)
Cc1ccccc1Nc1nnc(SCC(=O)NC(=O)NCc2ccco2)s1	eIF4H FP inh 59
N#Cc1c(N2CCCC2)ccc(Br)c1Cl	none
Cc1nnc(NC(=O)C2c3ccccc3Oc3ccccc32)s1	PABP1 MLLE inh 38
Cc1cc(C(=O)NC2CCCN(Cc3ccccc3F)C2)n[nH]1 (centres undefined)	none (no result: PERK inh, eIF4E-4G inh)
CCCn1c(SCC(=O)NC(=O)NCc2ccco2)n[nH]c1=O	eIF4H FP inh 74, PABP FP inh active (no result: PABP1 MLLE inh)
CCN(CC(=O)Nc1c(F)cccc1F)C(=O)C1CCN(S(=O)(=O)c2ccc(C)c(C)c2)CC1	none (no result: eIF4H FP inh, PERK inh, eIF4E-4G inh, PABP FP inh)
CCOC(=O)c1c(-c2ccccc2)csc1NC(=O)CSc1nncs1	PABP FP inh active
O=C1/C(=C\c2ccco2)NC(=S)N1c1ccccc1	PABP FP inh active
Cc1nc2ccccc2c(=O)n1/N=C/c1c(O)ccc2oc3c(c12)CCCC3	eIF4H FP inh 21.8, PABP FP inh active
CCOc1ccc(CC(=O)N2CCN=C2SC)cc1	PABP FP inh active
CC1CN=C(NC(=O)c2cccc([N+](=O)[O-])c2)S1 (centres undefined)	PABP1 MLLE inh 42 (no result: PERK inh, eIF4E-4G inh)
COC(=O)C(C)Oc1cc(OC(C)C(=O)OC)c2c(-c3ccccc3)cc(=O)oc2c1 (centres undefined)	none (no result: PERK inh, eIF4E-4G inh)
COc1ccc(/C=C/C(=O)NC(=S)NNC(=O)c2cccs2)cc1	eIF4H FP inh 5.9
O=C(O)c1cc(Cl)c2c(c1)[C@@H]1C=CC[C@@H]1[C@H](c1ccc(S(=O)(=O)N3CCOCC3)cc1)N2	eIF4H FP inh 74, PABP FP inh active
O=C1CN(S(=O)(=O)c2cccc(Br)c2)CCN1	none (no result: eIF4H FP inh, PERK inh, eIF4E-4G inh, PABP FP inh)
O=C(Nc1nc2ccc(F)cc2s1)c1ccc([N+](=O)[O-])o1	none (no result: eIF4H FP inh, PERK inh, eIF4E-4G inh, PABP FP inh)
O=Cc1ccc(-c2ccc(Cl)cc2Cl)[nH]1	PERK inh 4.2
O=C(OCc1cc(=O)n2c(n1)sc1ccccc12)c1ccc(O)cc1O	eIF4E-4G inh 33.0
c1ccc(Cc2nnc3n2CCCCC3)cc1	none
CN(C)S(=O)(=O)c1ccc(Cl)c(NC(=O)CNC2(C)CCS(=O)(=O)C2)c1 (centres undefined)	none (no result: eIF4H FP inh, PERK inh, eIF4E-4G inh, PABP FP inh)
c1ccc(CCNc2ccc3c(c2)Cc2ccccc2-3)nc1	none (no result: eIF4H FP inh, PERK inh, eIF4E-4G inh, PABP FP inh)
Nn1c(SCC(=O)Nc2ccccc2C(F)(F)F)nncc1=O	none (no result: PERK inh, eIF4E-4G inh)
COC(=O)CCCC1=CC2=C(c3ccccc3)C(=O)C(C)(OC(=O)C3CCCC3)C(=O)C2=CN1CCN1CCOCC1 (centres undefined)	PABP1 MLLE inh 40.4 (no result: PERK inh)
COc1ccc(N2C3=C(CC4=C2CCCC4=O)C(=O)CCC3)cc1	eIF4H FP inh 105, PABP FP inh active, PABP1 MLLE inh 79
COc1cc(C(=S)N2CCC(C)CC2)ccc1O	PABP1 MLLE inh 40
CCN1CCc2c(C#N)c(N3CCOCC3)nc(NCCO)c2C1	PABP1 MLLE inh 79
O=C(COc1ccc(-n2cnnn2)cc1)Nc1cccc(Cl)c1Cl	eIF4H FP inh 65 (no result: PERK inh, eIF4E-4G inh)
CSc1ccccc1C(=O)OCC(=O)Nc1c(C)n(C)n(-c2ccccc2)c1=O	none (no result: eIF4H FP inh, PERK inh, eIF4E-4G inh, PABP FP inh)
COC(=O)C1CC(=O)N(c2ccc(OCc3ccccc3Cl)cc2)C1 (centres undefined)	eIF4H FP inh 103, PABP FP inh active (no result: PERK inh, eIF4E-4G inh)
Cc1ccc(-c2nc(N)s[n+]2-c2ccccc2)cc1	PABP1 MLLE inh 40
O=C(Nc1cccc2ncccc12)c1ccco1	none (no result: PERK inh, eIF4E-4G inh)
N#C/C(=C\c1ccccc1[N+](=O)[O-])C(=O)NC1CCCCC1	PABP1 MLLE inh 55
CCN(CC)Cc1cc(C(=O)O)c(C)o1	none
Cn1cccc1/C=C1\SC(=S)N(NC(=O)c2cccc(Cl)c2)C1=O	eIF4H FP inh inconclusive
N#Cc1c(Cl)c(Cl)c2nnc(-c3ccc(Br)cc3)n2c1Cl	eIF4E-4G inh 36[fluorescence artefact?] (no result: PABP1 MLLE inh)
Cc1cccc(NC(=O)COC(=O)c2nn(C)c(=O)c3ccccc23)c1C	none (no result: eIF4H FP inh, PERK inh, eIF4E-4G inh, PABP FP inh)
O=C(CCc1ccccc1)NC1(Cc2ccccc2)CCN(CCCc2ccccc2)C1=O (centres undefined)	none (no result: eIF4H FP inh, PERK inh, eIF4E-4G inh, PABP FP inh)
COc1ccc(OCC(=O)Nc2nnc(S(=O)(=O)N3CCCCCC3)s2)cc1	none (no result: PERK inh, eIF4E-4G inh)
Cc1ccc(-n2cccn2)c([C@@H]2C[C@H]3CN(C)C(=O)[C@]34CCCN24)c1	none
Cn1c(SCC(=O)Nc2sccc2C(N)=O)nc2ccccc2c1=O	none (no result: eIF4H FP inh, PERK inh, eIF4E-4G inh, PABP FP inh)
CN1C(=O)N(C)C2(c3ccccc3)Nn3c(s/c(=C/c4ccccc4F)c3=O)=NC12c1ccccc1 (centres undefined)	none (no result: PABP1 MLLE inh)
COc1ccc2[nH]c3c(=O)n(Cc4ccc(C(=O)NCC5CCCO5)cc4)c(=S)[nH]c3c2c1 (centres undefined)	eIF4H FP inh 61, PABP FP inh active
O=C(c1ccccc1)N1CC(COc2ccccc2)OC(c2cccnc2)O1 (centres undefined)	eIF4H FP inh 63.3, PABP FP inh active
CCOCC(=O)Nc1nnc(COc2ccc(Cl)cc2)s1	PABP1 MLLE inh 37
C[n+]1ccc(C(=O)Nc2ccccc2Cl)cc1	PABP FP inh active (no result: PERK inh, eIF4E-4G inh)
COc1cc(C=O)ccc1OC(=O)c1cccnc1	none (no result: PERK inh, eIF4E-4G inh)
